Holding throughout (conditions): Compound concentration 20.0 uM
Assay [1] has as its target Tyrosine-protein kinase ABL1 (Homo sapiens) (UniProt P00519).
The target of assay [2] is Bromodomain-containing protein 4 (Homo sapiens) (UniProt O60885).
The target in assay [3] is Cyclin-dependent kinase 2 (Homo sapiens) (UniProt P24941).
The target of assay [4] is Casein kinase I isoform delta (Homo sapiens) (UniProt P48730).
Assay [5] has as its target Glycogen synthase kinase-3 beta (Homo sapiens) (UniProt P49841).
For assay [6], the target named is Mitogen-activated protein kinase 1 (Homo sapiens) (UniProt P28482).
Sequence of Mitogen-activated protein kinase 1 (Homo sapiens) (P28482 whole entry): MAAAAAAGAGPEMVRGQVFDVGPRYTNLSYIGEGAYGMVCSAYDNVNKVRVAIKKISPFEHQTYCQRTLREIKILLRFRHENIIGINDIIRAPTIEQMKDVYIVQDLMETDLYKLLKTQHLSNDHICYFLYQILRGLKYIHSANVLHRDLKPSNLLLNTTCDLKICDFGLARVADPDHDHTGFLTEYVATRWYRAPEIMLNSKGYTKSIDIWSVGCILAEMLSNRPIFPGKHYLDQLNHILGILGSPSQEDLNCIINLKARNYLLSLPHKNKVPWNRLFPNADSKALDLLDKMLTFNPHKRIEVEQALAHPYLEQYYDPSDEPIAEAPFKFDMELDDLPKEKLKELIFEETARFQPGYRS
Assay [7] concerns the target T1, Aurora kinase A (Homo sapiens) (UniProt O14965).
T1 sequence (whole entry): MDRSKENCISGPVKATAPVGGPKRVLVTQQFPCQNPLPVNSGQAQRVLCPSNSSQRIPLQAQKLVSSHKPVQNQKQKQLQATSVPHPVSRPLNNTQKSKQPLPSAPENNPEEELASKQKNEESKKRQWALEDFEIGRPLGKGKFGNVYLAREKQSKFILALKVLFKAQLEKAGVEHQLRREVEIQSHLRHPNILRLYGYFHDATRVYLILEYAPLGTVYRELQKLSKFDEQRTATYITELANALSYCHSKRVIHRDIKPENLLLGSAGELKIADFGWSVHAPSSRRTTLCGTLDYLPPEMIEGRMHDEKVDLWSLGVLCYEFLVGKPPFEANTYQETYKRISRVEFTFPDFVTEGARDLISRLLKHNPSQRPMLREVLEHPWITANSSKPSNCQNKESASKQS

The target in assay [8] is T2, Transcription intermediary factor 1-alpha (Homo sapiens) (UniProt O15164).
T2 sequence (whole entry): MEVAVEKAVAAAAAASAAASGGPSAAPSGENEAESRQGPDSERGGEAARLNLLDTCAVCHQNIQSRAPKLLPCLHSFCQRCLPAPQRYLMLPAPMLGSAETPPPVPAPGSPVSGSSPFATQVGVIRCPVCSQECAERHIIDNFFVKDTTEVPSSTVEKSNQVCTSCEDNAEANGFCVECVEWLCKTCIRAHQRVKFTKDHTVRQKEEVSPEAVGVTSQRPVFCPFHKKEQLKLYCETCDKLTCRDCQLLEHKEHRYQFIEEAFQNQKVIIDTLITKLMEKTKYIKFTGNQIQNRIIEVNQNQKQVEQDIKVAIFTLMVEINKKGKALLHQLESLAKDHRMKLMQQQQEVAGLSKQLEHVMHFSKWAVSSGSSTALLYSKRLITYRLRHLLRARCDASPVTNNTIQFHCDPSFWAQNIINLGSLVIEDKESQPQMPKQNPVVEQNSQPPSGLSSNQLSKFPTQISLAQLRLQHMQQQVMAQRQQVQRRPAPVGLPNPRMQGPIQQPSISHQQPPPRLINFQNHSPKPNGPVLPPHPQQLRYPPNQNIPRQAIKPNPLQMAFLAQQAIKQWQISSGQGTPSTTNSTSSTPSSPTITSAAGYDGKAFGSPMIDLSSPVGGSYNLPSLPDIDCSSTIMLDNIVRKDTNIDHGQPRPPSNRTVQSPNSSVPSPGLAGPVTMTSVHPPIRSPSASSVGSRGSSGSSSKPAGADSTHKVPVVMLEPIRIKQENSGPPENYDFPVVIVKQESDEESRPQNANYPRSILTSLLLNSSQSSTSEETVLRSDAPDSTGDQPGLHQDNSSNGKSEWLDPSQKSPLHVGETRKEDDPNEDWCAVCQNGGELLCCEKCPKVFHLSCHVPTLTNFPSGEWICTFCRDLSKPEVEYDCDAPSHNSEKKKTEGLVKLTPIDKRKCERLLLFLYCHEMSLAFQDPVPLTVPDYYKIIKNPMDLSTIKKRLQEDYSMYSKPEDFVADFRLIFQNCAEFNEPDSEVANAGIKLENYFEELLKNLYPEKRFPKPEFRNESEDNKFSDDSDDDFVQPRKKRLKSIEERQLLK

Residues, ends and D or L forms follow the SMILES beside them.

Sequence of Tyrosine-protein kinase ABL1 (Homo sapiens) (P00519 whole entry): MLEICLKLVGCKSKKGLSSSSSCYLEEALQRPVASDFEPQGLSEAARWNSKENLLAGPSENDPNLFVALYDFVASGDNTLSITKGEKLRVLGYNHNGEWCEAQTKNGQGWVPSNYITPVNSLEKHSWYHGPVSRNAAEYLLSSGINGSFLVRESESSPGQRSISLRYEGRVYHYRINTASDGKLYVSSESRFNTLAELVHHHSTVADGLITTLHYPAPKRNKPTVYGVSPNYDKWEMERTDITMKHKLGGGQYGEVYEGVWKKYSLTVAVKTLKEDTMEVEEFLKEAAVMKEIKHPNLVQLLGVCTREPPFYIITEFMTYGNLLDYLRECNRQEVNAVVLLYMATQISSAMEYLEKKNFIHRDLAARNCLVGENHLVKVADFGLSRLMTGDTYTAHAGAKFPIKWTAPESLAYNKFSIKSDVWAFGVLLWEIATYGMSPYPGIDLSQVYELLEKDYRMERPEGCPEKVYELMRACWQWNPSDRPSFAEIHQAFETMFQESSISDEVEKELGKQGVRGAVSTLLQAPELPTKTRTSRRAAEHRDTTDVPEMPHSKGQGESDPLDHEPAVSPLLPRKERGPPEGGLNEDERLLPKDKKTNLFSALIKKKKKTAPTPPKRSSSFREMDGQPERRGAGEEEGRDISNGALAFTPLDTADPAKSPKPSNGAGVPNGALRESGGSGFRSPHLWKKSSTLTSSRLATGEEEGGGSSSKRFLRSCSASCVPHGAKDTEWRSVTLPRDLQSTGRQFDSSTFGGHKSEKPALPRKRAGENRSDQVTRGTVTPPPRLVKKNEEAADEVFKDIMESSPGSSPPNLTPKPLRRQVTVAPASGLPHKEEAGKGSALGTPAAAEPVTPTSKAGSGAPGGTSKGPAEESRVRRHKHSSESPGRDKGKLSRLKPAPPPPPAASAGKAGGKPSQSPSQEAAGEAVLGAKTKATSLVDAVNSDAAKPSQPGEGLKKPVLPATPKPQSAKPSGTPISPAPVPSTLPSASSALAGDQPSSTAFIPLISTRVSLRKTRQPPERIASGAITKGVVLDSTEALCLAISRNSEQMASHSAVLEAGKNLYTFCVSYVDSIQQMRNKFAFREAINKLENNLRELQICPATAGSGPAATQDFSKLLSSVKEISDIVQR
Sequence of Glycogen synthase kinase-3 beta (Homo sapiens) (P49841 whole entry, looked up): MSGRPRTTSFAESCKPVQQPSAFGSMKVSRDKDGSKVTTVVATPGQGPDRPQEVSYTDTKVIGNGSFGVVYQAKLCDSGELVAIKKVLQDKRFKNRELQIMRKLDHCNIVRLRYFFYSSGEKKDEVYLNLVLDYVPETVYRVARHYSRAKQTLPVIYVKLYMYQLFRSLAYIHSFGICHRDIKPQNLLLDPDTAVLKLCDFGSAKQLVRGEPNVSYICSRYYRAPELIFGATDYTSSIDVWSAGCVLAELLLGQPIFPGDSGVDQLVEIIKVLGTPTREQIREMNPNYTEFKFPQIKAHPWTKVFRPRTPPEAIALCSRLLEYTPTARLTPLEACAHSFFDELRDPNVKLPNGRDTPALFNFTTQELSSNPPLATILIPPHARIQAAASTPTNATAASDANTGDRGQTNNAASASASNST
Sequence of Casein kinase I isoform delta (Homo sapiens) (P48730 whole entry, looked up, canonical isoform): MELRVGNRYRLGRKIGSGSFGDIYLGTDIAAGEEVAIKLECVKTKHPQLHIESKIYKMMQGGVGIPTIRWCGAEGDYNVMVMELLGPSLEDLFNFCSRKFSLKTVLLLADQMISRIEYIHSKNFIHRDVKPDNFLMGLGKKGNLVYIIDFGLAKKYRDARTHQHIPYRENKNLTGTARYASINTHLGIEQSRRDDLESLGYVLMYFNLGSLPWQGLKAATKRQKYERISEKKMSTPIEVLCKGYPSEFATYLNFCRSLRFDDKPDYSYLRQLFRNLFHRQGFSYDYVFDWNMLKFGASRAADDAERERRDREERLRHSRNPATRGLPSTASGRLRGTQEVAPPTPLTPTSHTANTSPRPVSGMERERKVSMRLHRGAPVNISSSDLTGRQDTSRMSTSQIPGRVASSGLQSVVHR

For `O=C(Nc1ccccc1C(=O)O)c1cc(S(=O)(=O)c2ccccc2)ccc1Cl`, the ΔTm in assay [1] is 0.57 °C; in assay [2], -2.4 °C; in assay [3] it was 0.28 °C; in assay [4] it was -0.33 °C; in assay [5], 0.26 °C; in assay [6], 0.08 °C. The ΔTm in assay [7] is -2.26 °C; in assay [8], 1.1 °C.
Turning to `Nc1ncnc2c1nc(NCc1ccc(-c3ccccc3)cc1)n2[C@@H]1O[C@H](CO)[C@@H](O)[C@H]1O`, the ΔTm in assay [1] was 1.36 °C; in assay [2] it was -3.1 °C; in assay [3], 0.21 °C; in assay [4], -0.22 °C; in assay [5], -0.69 °C; in assay [6], 0.28 °C. The results for the ΔTm in assay [7] and in assay [8] were -1.41 °C and -0.53 °C, respectively.
On to `COc1cc(-c2cn(C)c(=O)c3cnccc23)cc(OC)c1CN(C)CC(=O)NCCOCCOCCNc1cccc2c1C(=O)N(C1CCC(=O)NC1=O)C2=O` (centres undefined), for which the ΔTm was 0.07 °C in assay [1]; -1.54 °C in assay [2]; 0.21 °C in assay [3]; 0.06 °C in assay [4]; 0.14 °C in assay [5]; -0.38 °C in assay [6]. Further, the ΔTm in assay [7] was -1.03 °C; in assay [8], -0.75 °C.
For `NC(=O)c1cccc(NC(=O)CCC(=O)NCCc2cn(CCNS(=O)(=O)c3cccc(C(=O)O)c3)nn2)c1`, the ΔTm in assay [1] is 0.47 °C; in assay [2], -2.59 °C; in assay [3], -0.69 °C; in assay [4] it was 0.02 °C; in assay [5] it was -1.06 °C; in assay [6], -1.68 °C. In addition, the results for the ΔTm in assay [7] and in assay [8] were -2.28 °C and -0.11 °C, respectively.
Turning to `CN1CC(=O)N2[C@H](c3ccc4c(c3)OCO4)c3[nH]c4ccccc4c3C[C@@H]2C1=O`, the ΔTm in assay [1] was 0.48 °C; in assay [2] it was -3.03 °C; in assay [3], -0.06 °C; in assay [4], 0.06 °C; in assay [5], -0.13 °C; in assay [6] it was 0.16 °C. For the same compound, the values for the ΔTm in assay [7] and in assay [8] were -2.46 °C and -0.6 °C, respectively.
For the compound `COc1nc(Nc2cc(S(C)(=O)=O)ccc2N[C@@H](c2cccc3c2OC(F)(F)O3)c2ncccc2Cl)nc(N2CCNCC2)n1`, the ΔTm in assay [1] is -0.96 °C; in assay [2] it was -4.95 °C; in assay [3], -3.51 °C; in assay [4], -0.34 °C; in assay [5] it was 0 °C; in assay [6], 0 °C. For the same compound, the ΔTm was -5.82 °C in assay [7] and 0.37 °C in assay [8].
`Cc1nn2c(nc(O)c3cccnc32)c1C#N`: the ΔTm in assay [1] is 0.68 °C; in assay [2], -3.07 °C; in assay [3], 0.02 °C; in assay [4], -0.11 °C; in assay [5], -0.51 °C; in assay [6], 0.18 °C. Further, the results for the ΔTm in assay [7] and in assay [8] were -2.1 °C and 1.17 °C, respectively.
Consider `O=C(NCC1CCOCC1)c1n[nH]cc1NC(=O)c1c(F)cccc1F`, for which the ΔTm in assay [1] is 0.15 °C; in assay [2], -2 °C; in assay [3], 3.53 °C; in assay [4], 1.77 °C; in assay [5], 14.4 °C; in assay [6], 0.1 °C. The results for the ΔTm in assay [7] and in assay [8] were 1.73 °C and -0.72 °C, respectively.
`O=C1c2ccccc2C(=O)c2oc(-c3ccc(F)cc3)nc21`: the ΔTm in assay [1] is 0.01 °C; in assay [2], -1.84 °C; in assay [3], -0.07 °C; in assay [4], -0.12 °C; in assay [5], -0.33 °C; in assay [6], 0.17 °C. Moreover, the ΔTm is -2.4 °C in assay [7] and -0.61 °C in assay [8].
As for `O=c1[nH]c(N2CCC3(CC2)CN(CCO)c2cc(F)cc(F)c23)nc2c1CCCC2`, the ΔTm in assay [1] was 0.43 °C; in assay [2], -3.2 °C; in assay [3], 0.1 °C; in assay [4] it was -0.13 °C; in assay [5], -1.32 °C; in assay [6] it was 0.22 °C. In addition, the ΔTm in assay [7] was -0.79 °C; in assay [8], -1.21 °C.
Consider `CC(C)c1cc(C(=O)N2Cc3ccc(CN4CCN(C)CC4)cc3C2)c(O)cc1O`, for which the ΔTm was 1.01 °C in assay [1]; -1.29 °C in assay [2]; 0.67 °C in assay [3]; 0.22 °C in assay [4]; -0.43 °C in assay [5]; -0.06 °C in assay [6]. The ΔTm was -0.12 °C in assay [7] and -0.61 °C in assay [8].
Consider `Cc1cc(N2C[C@@H](C)N[C@@H](C)C2)ncc1-c1ccc(-c2nc3c(ccn3C)c(=O)[nH]2)cc1`, for which the ΔTm in assay [1] was 1.3 °C; in assay [2] it was -0.52 °C; in assay [3], 0.78 °C; in assay [4] it was 0.59 °C; in assay [5], 0.66 °C; in assay [6] it was 0.08 °C. Moreover, the ΔTm in assay [7] is -1.4 °C; in assay [8] it was 0.61 °C.
For `O=C(NCC(=O)N1CCCCC1)Nc1ccc2nnsc2c1`, the ΔTm in assay [1] is 0.46 °C; in assay [2], -0.58 °C; in assay [3], 0.28 °C; in assay [4], 0.06 °C; in assay [5] it was 0.23 °C; in assay [6], -0.52 °C. Besides, the ΔTm was -0.71 °C in assay [7] and 0.08 °C in assay [8].
Take `Nc1nc(NC2CC2)cc(-c2cccc(Cl)c2Cl)n1`: the ΔTm was 0.77 °C in assay [1]; -2.44 °C in assay [2]; 0.2 °C in assay [3]; -0.46 °C in assay [4]; 0.36 °C in assay [5]; 0.25 °C in assay [6]. In addition, the ΔTm was -1.81 °C in assay [7] and 0.87 °C in assay [8].
In the case of `O=[N+]([O-])c1c(Nc2cc(F)cc(Cl)c2)ccc2nonc12`, the ΔTm is 0.44 °C in assay [1]; -2.93 °C in assay [2]; 0.03 °C in assay [3]; -0.44 °C in assay [4]; -0.33 °C in assay [5]; 0.07 °C in assay [6]. The results for the thermal shift (ΔTm) in assay [7] and in assay [8] were -2.49 °C and -0.26 °C, respectively.
As to `O=C(COc1ccc(-c2oc3cc(O)c(C(=O)O)cc3c2C#Cc2cccc(Cl)c2)cc1)NC1CC1`, the ΔTm is 0.23 °C in assay [1]; -1.93 °C in assay [2]; 0.55 °C in assay [3]; 0.15 °C in assay [4]; -0.41 °C in assay [5]; -0.57 °C in assay [6]. Also, the ΔTm is -0.11 °C in assay [7] and -0.84 °C in assay [8].
For the compound `CC[C@H](C)[C@H](NC(=O)[C@H](CCC(=O)O)NC(=O)[C@@H](NC(C)=O)C(C)C)C(=O)N[C@H](C=O)CC(=O)O` (Ac-VEID-aldehyde), the ΔTm was -0.05 °C in assay [1]; -2.59 °C in assay [2]; -0.23 °C in assay [3]; -0.08 °C in assay [4]; -0.35 °C in assay [5]; -0.47 °C in assay [6]. Besides, the figures for the ΔTm in assay [7] and in assay [8] were -1.47 °C and -0.43 °C, respectively.
For `NS(=O)(=O)c1cc(-c2nnn[nH]2)c(NCc2cccs2)cc1Cl`, the ΔTm in assay [1] was 0.69 °C; in assay [2], -1.05 °C; in assay [3], 1.03 °C; in assay [4], 0.19 °C; in assay [5], 1.34 °C; in assay [6] it was 0.84 °C. Further, the results for the ΔTm in assay [7] and in assay [8] were -1.94 °C and 0 °C, respectively.
Regarding `COc1c(CN)cc(CN)cc1OCCCN1Cc2ccccc2C1`, the ΔTm is 0.19 °C in assay [1]; -1.72 °C in assay [2]; -0.14 °C in assay [3]; -0.24 °C in assay [4]; -0.15 °C in assay [5]; 0.22 °C in assay [6]. In addition, the figures for the ΔTm in assay [7] and in assay [8] were -2.26 °C and 0.95 °C, respectively.
For `CC(=O)N[C@@H](C)C(=O)N[C@@H](CCC(=O)O)C(=O)N[C@H](C(=O)N[C@@H](C=O)CC(=O)O)C(C)C`, the ΔTm in assay [1] is 0.22 °C; in assay [2], -2.8 °C; in assay [3], -0.37 °C; in assay [4] it was 0.14 °C; in assay [5], -0.69 °C; in assay [6], 0.23 °C. Besides, the ΔTm in assay [7] is -1.91 °C; in assay [8] it was -0.66 °C.
For `CC(C)Oc1ccc(C=O)cc1`, the ΔTm in assay [1] is 0.27 °C; in assay [2] it was -1.93 °C; in assay [3] it was -0.05 °C; in assay [4] it was 0.18 °C; in assay [5], -0.88 °C; in assay [6], 0.02 °C. The values for the ΔTm in assay [7] and in assay [8] were -1.79 °C and -0.93 °C, respectively.
For the compound `C[C@H](CN[C@@H](C(=O)Nc1ccc(-c2cnn(C)c2)cn1)c1ccccc1)c1ccc(C#N)cc1`, the ΔTm in assay [1] is -0.21 °C; in assay [2], -5.89 °C; in assay [3], -3.07 °C; in assay [4], 1.03 °C; in assay [5], -2.94 °C; in assay [6], -4.97 °C. The ΔTm in assay [7] is -1.84 °C; in assay [8] it was -1.37 °C.
Consider `O=C(Nc1ccc2[nH]nc(-c3ccncc3)c2c1)[C@@H]1CCN(CC(=O)N2CCN(c3ccc(-c4ncccn4)cc3)CC2)C1`, for which the ΔTm in assay [1] is 1.95 °C; in assay [2] it was -1.51 °C; in assay [3], 0.12 °C; in assay [4], 1.66 °C; in assay [5], 1.44 °C; in assay [6], 13.1 °C. The ΔTm in assay [7] was 3.82 °C; in assay [8], -0.46 °C.
